Our source for the growth values is PubChem BioAssay (NCI).

Some test systems named below: T-47D breast; BT-549 breast; MDA-MB-435 melanoma; SW-620 colon; MCF7 breast; HCT-116 colon; HCC-2998 colon; KM12 colon.
Common to all, as to assay: NCI-60 one-dose screen, 48 h (100 = growth as untreated, 0 = no growth, -100 = all killed)
What all share (conditions): 10 µM unless noted

This is part of a sample that, as a whole, favours compounds with a hit. Of some 83,000 tested, about 20% had one in any assay.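 Values shown are percent growth following 48 h exposure of cells in 96-well plates to a single concentration of compound; below 10 was considered active.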 Values without a mark were called inactive. Calls of active or inactive are those of the source.

As for `COc1ccc(S(=O)(=O)Nc2cc(/C=C\c3cc(OC)c(OC)c(OC)c3)cc(OC)c2OC)cc1OC`, the growth was 43.8% in the assay on T-47D breast; 47% in the assay on BT-549 breast; -66.5% (active) in the assay with MDA-MB-435 melanoma; 25.5% in the assay with SW-620 colon; 18.1% in the assay with MCF7 breast; 15.6% in the assay on HCT-116 colon. For the same compound, the growth with HCC-2998 colon was 21.1%; in the assay on KM12 colon it was 21.7%.
As for `CC(CCc1ccccc1)NC(=O)c1n[nH]c(=O)c2ccccc12` (configuration not stated), the growth in the assay on T-47D breast was 95.8%; with BT-549 breast, 98.9%; in the assay with MDA-MB-435 melanoma it was 108%; in the assay on SW-620 colon it was 100%; with MCF7 breast it was 90.7%; with HCT-116 colon, 97%. In addition, the growth in the assay with HCC-2998 colon is 156%; in the assay on KM12 colon, 109%.
As to `O=S(=O)(NCCCNc1cc(-c2cn(-c3ccccc3)nc2-c2cccc(O)c2)ccn1)c1cccc(F)c1`, the growth with T-47D breast was 15.6%; in the assay with BT-549 breast, 44.7%; in the assay on MDA-MB-435 melanoma it was 49.3%; in the assay with SW-620 colon, 29.5%; with MCF7 breast, 31.2%; with HCT-116 colon, 32.1%. In addition, the growth in the assay on HCC-2998 colon was 10.3%; in the assay on KM12 colon, 28.2%.
Regarding `CCC1CCc2nc3sc(C(=O)Nc4ccccc4C)c(N)c3cc2C1` (configuration not stated), the growth in the assay with T-47D breast was 63.6%; in the assay with BT-549 breast, 74.7%; in the assay with MDA-MB-435 melanoma, -38.4% (active); with SW-620 colon, 26.9%; in the assay with MCF7 breast, 15.2%; with HCT-116 colon, 25.5%. For the same compound, the growth was 62.2% in the assay on HCC-2998 colon and 29.6% in the assay on KM12 colon.
For the compound `CCCn1c(=S)sc2c(Cl)nc(C)nc21`, the growth was 104% with T-47D breast; 42.9% in the assay with BT-549 breast; 104% in the assay on MDA-MB-435 melanoma; 102% in the assay with SW-620 colon; 46.7% with MCF7 breast; 104% in the assay with HCT-116 colon. Moreover, the growth was 111% in the assay on HCC-2998 colon and 104% in the assay with KM12 colon.
With `COc1ccc(NC(=O)CSc2nc3ccccc3c(=O)n2-c2ccccc2C(F)(F)F)c(OC)c1OC`, the growth with T-47D breast is 95.1%; with BT-549 breast it was 99.8%; in the assay with MDA-MB-435 melanoma it was 107%; in the assay with SW-620 colon it was 95.3%; in the assay with MCF7 breast it was 97.8%; in the assay on HCT-116 colon it was 98.3%. In addition, the growth with HCC-2998 colon was 118%; in the assay with KM12 colon, 101%.
On to `CSc1ccccc1C#C/C=C\C#Cc1ccccc1N1CCCCC1=O`, for which the growth is 95.1% with T-47D breast; 92.1% in the assay on BT-549 breast; 107% in the assay on MDA-MB-435 melanoma; 100% in the assay on SW-620 colon; 94.9% in the assay on MCF7 breast; 95% with HCT-116 colon. For the same compound, the growth was 99.9% with HCC-2998 colon and 114% with KM12 colon.
With `Cc1ccc2nc(-c3c(CCCO)noc3N)[nH]c(=O)c2c1`, the growth in the assay on T-47D breast was 107%; with BT-549 breast, 102%; in the assay on MDA-MB-435 melanoma it was 110%; in the assay on SW-620 colon, 103%; in the assay with MCF7 breast it was 88.7%; with HCT-116 colon, 102%. Besides, the values for the growth with HCC-2998 colon and with KM12 colon were 128% and 102%, respectively.
Turning to `Cc1sc(N=Nc2ccc(N(C)C)cc2)[n+]([O-])c1C`, the growth with T-47D breast was 95.4%; in the assay on BT-549 breast it was 94.3%; in the assay on MDA-MB-435 melanoma it was 101%; in the assay with SW-620 colon it was 99.3%; in the assay on MCF7 breast, 79.9%; in the assay with HCT-116 colon, 112%. For the same compound, the growth in the assay on HCC-2998 colon was 112%; in the assay with KM12 colon it was 91.7%.
As to `O=C(COc1ccccc1)N1N=C(c2ccc(Cl)cc2)CC1c1c[nH]c2ccccc12` (configuration not stated), the growth in the assay with T-47D breast is 51.4%; in the assay with BT-549 breast, 71.3%; in the assay on MDA-MB-435 melanoma it was 93.8%; in the assay with SW-620 colon, 54.5%; in the assay with MCF7 breast, 39.7%; in the assay on HCT-116 colon, 68.5%. Besides, the results for the growth in the assay with HCC-2998 colon and in the assay with KM12 colon were 103% and 74.1%, respectively.
Consider `CCOC(=O)C1=C(CSC(=S)N(C2CCCCC2)C2CCCCC2)N(C)C(=O)NC1c1ccccc1` (configuration not stated), for which the growth in the assay with T-47D breast was 50.2%; with BT-549 breast, 66.3%; in the assay on MDA-MB-435 melanoma, 58.1%; in the assay with SW-620 colon, 37.2%; in the assay on MCF7 breast it was 46.4%; in the assay with HCT-116 colon, 26.2%. Further, the values for the growth in the assay with HCC-2998 colon and in the assay on KM12 colon were 71.9% and 55.7%, respectively.
In the case of `Cc1ccc(C(=O)c2sc3nc4c(cc3c2N)CCCC4)c(C)c1`, the growth with T-47D breast was 35.4%; in the assay on BT-549 breast, 55.8%; in the assay with MDA-MB-435 melanoma it was -44.5% (active); in the assay with SW-620 colon, 30.3%; in the assay on MCF7 breast it was 21%; with HCT-116 colon it was 25.3%. In addition, the growth with HCC-2998 colon was 39.6%; in the assay on KM12 colon, 33.9%.
With `N#CC1=C(N)OC2=C(C(=O)CCC2)C1c1ccco1` (configuration not stated), the growth in the assay with T-47D breast is 92.6%; in the assay on BT-549 breast, 110%; in the assay with MDA-MB-435 melanoma, 98.9%; in the assay with SW-620 colon, 110%; in the assay on MCF7 breast it was 95.5%; in the assay with HCT-116 colon, 103%. Moreover, the growth in the assay with HCC-2998 colon was 104%; in the assay with KM12 colon it was 110%.
Take `c1cncc(CNc2ccccc2-c2nnc(Nc3ccc4c(c3)OCCO4)o2)c1`: the growth was 73.6% in the assay on T-47D breast; 16.6% in the assay with BT-549 breast; -20.3% (active) with MDA-MB-435 melanoma; 23.2% with SW-620 colon; 20.9% with MCF7 breast; 9.5% (active) in the assay with HCT-116 colon. The values for the growth with HCC-2998 colon and in the assay on KM12 colon were 9.58% (active) and 3.03% (active), respectively.
